# Compounds with a hit are over-represented: about 12% of the library has one in this group of screens.
# Sfp PPTase inh: Sfp phosphopantetheinyl transferase inhibition | Biochemical Sfp PPTase activity, qHTS | Potency, µM, usual class: inhibitors | 310,000 compounds, 3.5% hits | AID 1490;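 note: the enzyme is Sfp with the accession as filed and its product quenches rhodamine fluorescence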
#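 Step 1, compound plus 15 nM Sfp-PPTase, 15 min, room temperature. Step 2, add rhodamine-CoA (5 uM) and BHQ-2-YbbR (12.5 uM). Step 3, read 525/598 nm fluorescence at 0 and 30 min.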
# G9a inh: blocks human histone lysine methyltransferase G9a. Q96KQ7. 350,000 compounds, 8.8% hits. Potency, µM (top dose mostly 102 µM), most hits filed as inhibitors. AID 504332. G9a H3K9 monomethylation, AlphaScreen, 2 h; note: nearly all actives have a fitted effect of over 75% in size
# Target sequence (Q96KQ7 913-1193 limits assumed): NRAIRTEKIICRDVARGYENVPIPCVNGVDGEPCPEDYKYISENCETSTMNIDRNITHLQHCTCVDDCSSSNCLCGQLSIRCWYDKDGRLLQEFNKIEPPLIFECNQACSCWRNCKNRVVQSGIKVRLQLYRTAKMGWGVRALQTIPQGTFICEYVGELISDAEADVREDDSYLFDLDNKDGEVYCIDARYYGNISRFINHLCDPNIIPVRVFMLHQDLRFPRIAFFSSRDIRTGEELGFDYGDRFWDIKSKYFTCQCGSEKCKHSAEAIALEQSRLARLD
#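 Methyltransferase reactions run at room temperature for 2 h (20 nM enzyme, 500 nM biotin-H3K9 peptide, 20 uM SAM) after a 15 min compound preincubation; product detected by AlphaScreen beads and anti-H3K9me1 antibody.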
# HP1b binding inh: blocks HP1-beta chromodomain binding to methylated histone tails; Potency, µM (top dose mostly 114 µM), most hits filed as inhibitors; P83916; AlphaScreen HP1-beta / biotin-H3K9me3 peptide binding; 390,000 compounds, 0.56% hits; note: nearly all actives have a fitted effect of over 70% in size
# Target sequence (P83916 whole entry, looked up): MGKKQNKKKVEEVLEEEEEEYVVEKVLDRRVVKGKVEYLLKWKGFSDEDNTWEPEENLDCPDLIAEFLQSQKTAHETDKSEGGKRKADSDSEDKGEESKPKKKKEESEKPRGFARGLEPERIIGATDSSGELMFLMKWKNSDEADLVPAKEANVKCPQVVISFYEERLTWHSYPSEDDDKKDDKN
#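 Compound inhibition of the preformed complex between 50 nM HP1-beta and 50 nM biotinylated H3K9me3 peptide was read by AlphaScreen. Buffer was PBS pH 7.4 with 0.01% Tween-20. Incubations ran 30 min at room temperature, with 10 ug/mL donor/acceptor beads.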
# PLK1 PBD block: inhibitors of human PLK1 polo-box domain binding. P53350. Plk1 PBD binding of FITC phosphopeptide, fluorescence polarization. Potency, µM, hits mostly inhibitors. 360,000 compounds, 2.8% hits; note: series mostly up to about 57 µM; nearly all actives have a fitted effect of over 65% in size
# BAZ2B inh: inhibitors of human BAZ2B bromodomain | Q9UIF8 | AlphaScreen BAZ2B-H3K14Ac peptide displacement | Potency, µM (top dose mostly 114 µM), hits mostly inhibitors | 360,000 compounds, 4.4% hits | AID 504333; note: nearly all actives have a fitted effect of over 60% in size
#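 Inhibition is scored as reduced AlphaScreen emission. The BAZ2B/b-H3(5-23)K14Ac complex (50 nM each) in PBS pH 7.4, 0.01% Tween-20 meets compound (up to 110 uM) for 30 min at RT before bead addition.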
# JMJD2A Tudor inh: JMJD2A Tudor domain (human) inhibition; AlphaScreen JMJD2A-Tudor / H3K4me3 peptide binding; Potency, µM (series often up to 114 µM), actives largely listed as inhibitors; AID 504339; 390,000 compounds, 4.4% hits; note: nearly all actives have a fitted effect of over 50% in size
# Numbers stand for hits; 0 = inactive; ? = inconclusive; - = no result given; [ ] = dose if it differs, or a comment. Calls come from the whole dose curve; as a rule, active = well fitted curve in the direction sought with a large enough effect; inconclusive = small, poorly fitted or top-dose-only effect, or another doubt; inactive = no such curve, though single readings can be large; an effect the other way counts as inactive or inconclusive.
SMILES,Sfp PPTase inh,G9a inh,HP1b binding inh,PLK1 PBD block,BAZ2B inh,JMJD2A Tudor inh
COc1ccc(N2CCN(c3ccc(C(=O)O)cc3[N+](=O)[O-])CC2)cc1,0,0[0.501 µM],0,0,?,0
S=C(NCc1ccccc1)NC1CCSc2ccccc21 (stereo not given),0,-,0,0,0,0
CCCCn1c(SCC(=O)c2ccc(O)cc2O)nc2cc(S(N)(=O)=O)ccc21,0,0,0,0,0,0
CCn1c2ccccc2c2cc(CN3CCN(S(=O)(=O)Cc4ccccc4)CC3)ccc21,0,7.08µM,?,0,79.4µM,1µM
Cc1ccc(-c2nnn(CC(=O)N(Cc3ccccc3F)C(C(=O)NC3CCCC3)c3ccncc3)n2)o1 (stereo not given),28µM,25µM,0,0,0,0
Cc1ccc(NC(=O)C2CCN(c3ncnc4sc(C)c(C)c34)CC2)cc1S(=O)(=O)N(C)C,-,14µM,0,0,0,0
C=C(C)CC(C)(C)C,0,-,-,-,-,-
COC(=O)c1cccnc1NC(=S)NNC(=O)c1ccncc1,10µM,?,0,0,0,0
COc1ccc2nc3ccccc3[n+]([O-])c2c1,-,-,0,12µM,-,0
COc1ccc(C(c2c(O)ccc3ccccc23)N2CCOCC2)c(OC)c1 (stereo not given),0,32µM,0,?,0,89µM
COC(=O)c1ccc(C(=O)OC)c(NC(=O)C2CC2)c1,0,0,0,0,0,0
O=C(CCSc1ccccc1)NC(=O)COC(=O)c1ccc(OC(F)F)cc1,0,0,0,0,0,0
CCOC(=O)c1c(NC(=O)C2C3C=CC(C3)C2C(=O)O)sc2c1CC(C)CC2 (stereo not given),0,?,0,0,0,0
COc1cc(Cl)ccc1OC1(C)CCN(Cc2ccc3ccccc3c2)C1 (stereo not given),-,-,-,0,-,-
Cc1ccc(/C=N/Nc2nc(C(C)(C)C)cs2)o1,50µM,10µM,?,?,45µM,45µM
COc1ccc(-c2nnc(SCC(=O)NC3CCCCC3)n2N)cc1,-,45µM,0,?,0,0
COc1ccccc1CNC(=O)C1CCCN(S(=O)(=O)c2ccc3c(c2)oc(=O)n3C)C1 (stereo not given),-,0,0,-,0,?
Cc1ccc(-n2c(=S)[nH]c3[nH]ncc3c2=O)cc1,0,35µM,0,?,?,0
COc1ccc2c([N+](=O)[O-])c(Cl)[nH]c2c1,0,25µM,?,0,79µM,56µM
CCCn1c(C)nc2c(NCC(C)(C)CN(C)C)nc(C)nc21,0,-,-,-,-,-
O=[N+]([O-])c1ccc(S(=O)Cc2ccccc2)c([N+](=O)[O-])c1 (stereo not given),-,-,0,0.752µM,-,?
CCOc1cc(-c2n[nH]c(=S)n2Cc2ccccc2)ccc1OC(F)F,-,?,0,0,0,0
Cc1cc(C)n(CC(=O)Nc2cc(F)ccc2F)c(=O)c1C#N,-,0,0,-,0,0
O=C(Nc1ccccc1Br)C1CCN(S(=O)(=O)c2cccs2)CC1,-,-,0,0,-,0
Cc1ccc(-c2nc(-c3ccc(Cl)cc3)sc2CC(=O)O)c(C)c1,0,0,0,?,0,0
SMILES,Sfp PPTase inh,G9a inh,HP1b binding inh,PLK1 PBD block,BAZ2B inh,JMJD2A Tudor inh
CCOc1ccc(-n2cc(-c3ccccc3)c3c(=O)[nH]cnc32)cc1,0,45µM,?,0,?,?
CC1=NOC(=O)/C1=C\c1ccc(-c2cc(Cl)ccc2Cl)o1,17.8µM,?,?,0.597µM,?,?
Cc1ccc(NS(=O)(=O)N(C)C)cc1,0,0,0,0,0,0
COc1ccc(/C(O)=C2/C(=O)C(=O)N(c3ccccn3)C2c2ccc(OC)cc2)cc1 (stereo not given),0,?,0,0,0,0
COc1ccc(S(=O)(=O)Nc2nc3ccccc3nc2Nc2ccc3c(c2)OCO3)cc1,0,0,-,-,0,-
Cc1c(C#N)c(O)n(C)c(=O)c1N=Nc1ccc(S(N)(=O)=O)cc1,0,0,0,0,0,0
CC1CC(C)CN(CCOc2ccc(Br)cc2)C1 (stereo not given),0,11.2µM,?,0,?,28.2µM
COc1ccc2nc(NC(=O)CN3C(=O)NC4(CCCCC4)C3=O)sc2c1,0,-,0,0,0,0
CCCc1cc(OC)c2c(c1)OCO2,0,?,-,-,-,-
CCCCn1c(N)c(N(CCOC)C(=O)c2ccc(S(=O)(=O)N3CCCCC3)cc2)c(=O)[nH]c1=O,-,0,0,0,0,0
CCCSCCCNC(=O)Cn1c(-c2cccs2)cc2ccccc21,-,0,0,-,0,0
CCOc1ccc(C2C(C(=O)c3ccc(C)o3)=C(O)C(=O)N2Cc2cccnc2)cc1 (stereo not given),0,39.8µM,-,0,0,89.1µM
Cc1onc(-c2c(Cl)cccc2Cl)c1CO/N=C(\C#N)c1c(Cl)cccc1Cl,0,0,0,0,0,0
Cc1ccccc1CSCC(=O)NC(=O)NCc1ccco1,0,44.7µM,?,0,0,44.7µM
O=C(CSc1nc(=O)n(Cc2ccco2)c2c1CCC2)NCc1ccc(Cl)cc1,-,0,0,-,0,0
COc1ccc(-n2c(Cc3cccn3C)nnc2SCC(=O)N2CCOCC2)cc1,0,71µM,0,0,0,0
Cc1ccc(S(=O)(=O)NCCSCc2ccccc2)cc1,0,10µM,0,0,0,0
Cc1ccc(C(=S)NCS(=O)(=O)c2ccc(C)cc2)cc1,?,39.8µM,0,?,?,?
CC(C)(C)C(=O)NC(=S)Nc1sc2c(c1C#N)CCCCC2,45µM,?,0,0,0,0
C[C@@H]1NC(=O)c2cc([N+](=O)[O-])cc(I)c2OCC[C@@H](C(=O)NC(CC(=O)O)C(N)=O)NC(=O)[C@H](CC(N)=O)NC1=O (stereo not given in full),?,25µM,0,0,?,?
Cc1ccc(S(=O)(=O)/N=C2/NC(=O)/C(=C\c3ccco3)S2)cc1,0,40µM,0,?,0,0
O=[N+]([O-])c1ccc(-c2cnc[nH]2)cc1,0,-,0,0,?,0
Cc1ccc(Nc2nc(N)nc(COC(=O)C3=COCCO3)n2)cc1,-,0[12.7 µM],0,0,0,0
O=C(COC(=O)c1ccc(Cl)nc1)Nc1ccc2c(c1)OCCO2,-,0[12.7 µM],0,0,0,0
Cc1ccc(C(=O)NCCc2c[nH]c3ccccc23)s1,0,0,0,0,0,0
Cc1ccc(NC(=O)Cn2nnc(C(=O)NCCc3ccccc3)c2N)cc1,-,?,0,-,0,0
